MCF10A rereplic: A quantitative high throughput screen for small molecules that induce DNA re-replication in MCF 10a normal breast cells; MCF 10A DNA re-replication, Hoechst nuclear intensity, 48 h; Potency, µM (doses to about 46.1 µM), inactives show at the highest dose activity, positive = re-replication, actives largely listed as activators; 350,000 tested, 2.9% active; further: % of control where 0% means no effect; nearly all actives have a fitted effect of over 50% in size
SW480 rereplic: A quantitative high throughput screen for small molecules that induce DNA re-replication in SW480 colon adenocarcinoma cells | 340,000 tested, 1.8% active | SW480 DNA re-replication, Hoechst DNA content imaging, 48 h | AID 624297, 2012 | Potency, µM (series often up to 46.1 µM), for the others: top-dose re-replication activation, hits mostly activators; further: % of control where 0% means no effect; nearly all actives have a fitted effect of over 55% in size
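Per well, 250 cells were exposed to pinned compound for 48 hr. Nuclear DNA was visualised with Hoechst (40 min, 37 C) and total object intensity recorded by fluorescence scanning.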
KB-3-1 cytotox: qHTS assay for MDR1-selective chemotherapeutics: Primary screen using the parental adenocarcinoma cell KB-3-1; Potency, µM (doses to about 46.1 µM), usual class: cytotoxic; KB-3-1 viability, CellTiter-Glo ATP luminescence, 72 h; 400,000 tested, 1.4% active; AID 1347075, 2019; further: on the % scale 0 is the no-effect control and ±100 the full control effect; nearly all actives have a fitted effect of over 60% in size
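Cytotoxicity measured as CellTiter-Glo luminescence after 72 h at 37 C. Compound titrations were pinned onto drug-naive KB-3-1 parental adenocarcinoma cells grown in DMEM with 10% FBS, and normalized data fitted to concentration-response curves.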
KB-V1 MDR tox: qHTS assay for MDR1-selective chemotherapeutics: Primary screen using the drug-selected MDR subline cells KB-V1 | 400,000 tested, 3.4% active | KB-V1 MDR cells viability, CellTiter-Glo, 72 h | AID 1347076, 2019 | Potency, µM (titrated, usually from 46.1 µM), hits mostly cytotoxic; further: on the % scale 0 is the no-effect control and ±100 the full control effect; nearly all actives have a fitted effect of over 60% in size
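Drug-selected KB-V1 cells, grown in DMEM lacking phenol red with 10% FBS, receive compound titrations; after three days at 37 degrees C, surviving cell ATP is quantified by CellTiter-Glo luminescence and responses normalized and curve-fitted.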
ALOX12 inh: Primary qHTS assay for inhibitors of human arachidonate 12S-lipoxygenase (ALOX12): Round 2. Potency, µM (top dose mostly 108 µM), without a hit: at the top dose activity change, negative = inhibition, actives largely listed as inhibitors. 580,000 tested, 1.1% active. Polyunsaturated fatty acid lipoxygenase ALOX12 (Homo sapiens), P18054. AID 1671190, 2021. purified 12hLO, xylenol orange hydroperoxide absorbance; further: on the % scale 0 is the no-effect control and ±100 the full control effect
Target sequence (P18054 whole entry, looked up): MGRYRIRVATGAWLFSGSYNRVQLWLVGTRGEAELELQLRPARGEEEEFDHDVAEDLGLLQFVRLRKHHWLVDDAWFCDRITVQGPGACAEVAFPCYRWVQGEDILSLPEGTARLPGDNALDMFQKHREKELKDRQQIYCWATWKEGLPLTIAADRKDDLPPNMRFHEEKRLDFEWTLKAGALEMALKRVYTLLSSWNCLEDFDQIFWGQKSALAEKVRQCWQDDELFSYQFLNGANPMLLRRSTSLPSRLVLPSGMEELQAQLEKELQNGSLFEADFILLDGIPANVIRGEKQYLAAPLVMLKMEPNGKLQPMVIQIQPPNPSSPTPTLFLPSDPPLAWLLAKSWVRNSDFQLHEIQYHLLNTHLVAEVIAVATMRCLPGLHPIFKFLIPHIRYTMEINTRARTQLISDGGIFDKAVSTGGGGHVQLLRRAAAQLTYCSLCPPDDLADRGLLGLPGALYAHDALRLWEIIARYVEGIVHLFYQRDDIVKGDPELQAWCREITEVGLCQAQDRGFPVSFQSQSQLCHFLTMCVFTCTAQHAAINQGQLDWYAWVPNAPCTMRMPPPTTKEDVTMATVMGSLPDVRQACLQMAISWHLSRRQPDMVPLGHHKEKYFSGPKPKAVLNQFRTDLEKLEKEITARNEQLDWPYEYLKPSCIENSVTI
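Purified human 12hLO at 150 nM in 25 mM Hepes, 0.01% Triton X-100, pH 7.0, preincubated 15 min at room temperature with compound. Reaction started with 40 uM arachidonic acid, 30 min at room temperature. Hydroperoxide measured by Fe-xylenol orange, 573/405 nm absorbance ratio.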
PINK1 modulator: A Quantitative High throughput Screen to Identify Chemical Modulators of PINK1 Expression; PINK1 immunofluorescence, high-content cytometry, 24 h; Potency, µM (doses to about 76.6 µM), for inactives: at the highest dose activation (PINK1 increase), actives largely listed as activators; 410,000 tested, 0.2% active; AID 624263, 2012; active means well fitted activation curve with a large enough effect; inconclusive means small, poorly fitted or top-dose-only effect; cell line not stated here; further: % of control where 0% means no effect; nearly all actives have a fitted effect of over 65% in size
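Measures PINK1 amount and localization on or inside mitochondria by immunofluorescence. Stable cells get compounds at 5 concentrations for 24 hours before fixation and staining; CCCP controls included.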
The depositor's hits bear a star; [ ] = remark or other dose. Hits are enriched below; roughly 5.8% of the tested compounds scored in any of these assays. Unless noted, the call rests on the fitted dose curve; in most records, active means well fitted curve in the direction sought with a large enough effect; inconclusive means small, poorly fitted or top-dose-only effect, or another doubt; inactive means no such curve, though single readings can be large; an effect the other way counts as inactive or inconclusive. Potency means the concentration at half of the fitted maximal effect.

COc1cccc(CNC23CC4CC(CC(C4)C2)C3)c1OCc1ccccc1 was read as MCF10A rereplic 29%, SW480 rereplic inconclusive, KB-3-1 cytotox inconclusive, KB-V1 MDR tox 21µM*, ALOX12 inh -25% and PINK1 modulator 9%.
Screening Cc1ccc(C(NC(=O)C2CCCCC2)c2ccccc2)cc1 (stereo unspecified) returned ALOX12 inh 13%.
For Cc1cccc(NC(=O)Cn2c(-c3cccc(Cl)c3)nc(C)c(CCO)c2=O)c1C the results were ALOX12 inh 25%.
For CCC(CC)C(=O)O the results were ALOX12 inh 1%[176 µM].
Screening CCOC(=O)C1=C(C)N(c2ccc3c(c2)OCO3)C(=O)NC1c1ccccc1 (stereo unspecified) returned ALOX12 inh -17%.
`N#CC(=C(N)Sc1ccccc1N)C(C#N)=C(N)Sc1ccccc1N` gave ALOX12 inh 22µM*.
Screening C/C(=N/NC(=O)c1cccs1)c1ccc2ccccc2c1 returned ALOX12 inh 11%.
CCCCc1nn2cc(-c3ccc(F)cc3)nc2s1 was read as ALOX12 inh 27%.
Screening COc1ccc(NC(=O)C(C)(C)Oc2ccc(Cl)cc2)cn1 returned MCF10A rereplic 1%, SW480 rereplic -2%, KB-3-1 cytotox inactive, KB-V1 MDR tox 15µM*, ALOX12 inh inconclusive and PINK1 modulator 0%.
Screening CCCCCn1c(=NC(=O)c2cccnc2)c(C#N)cc2c(=O)n3cccc(C)c3nc21 returned MCF10A rereplic 13µM*, SW480 rereplic 8.2µM*, KB-3-1 cytotox inactive, KB-V1 MDR tox inactive, ALOX12 inh -5% and PINK1 modulator 2%.
For CCONC(=O)c1cccc(NC(C)=O)c1 the results were ALOX12 inh -43%.
For COc1cc(C(=O)Nc2ccccc2C2COC(=O)C2=N)cc(OC)c1OC (stereo unspecified) the results were MCF10A rereplic -5%, SW480 rereplic -19%, KB-3-1 cytotox inactive, KB-V1 MDR tox 12µM*, ALOX12 inh -17% and PINK1 modulator 0%.
Screening COc1ccccc1C(=O)NCC(c1ccco1)N1CCc2ccccc21 (stereo unspecified) returned MCF10A rereplic inconclusive, SW480 rereplic -41%, KB-3-1 cytotox inactive, KB-V1 MDR tox inactive, ALOX12 inh inconclusive and PINK1 modulator 10%.
For O=C(CSc1nc(-c2ccco2)cc(C(F)(F)F)n1)Nc1ccc2c(c1)OCO2 the results were MCF10A rereplic -2%, SW480 rereplic -7%, KB-3-1 cytotox inconclusive, KB-V1 MDR tox 18µM*, ALOX12 inh 8% and PINK1 modulator 10%[38.3 µM].
Screening O=C(CN1C(=O)COc2ccccc21)Nc1ccccc1F returned MCF10A rereplic 14%, SW480 rereplic 4%, KB-3-1 cytotox inconclusive, KB-V1 MDR tox inactive, ALOX12 inh 5% and PINK1 modulator 2%.
`Cc1ccc(C(=O)/C=C/c2cccc3ccccc23)o1` gave ALOX12 inh 16µM*.
`CCOc1cc(C(=O)Nc2cc(C)ccc2OC)ccc1OCC(=O)N1CCCCC1` gave MCF10A rereplic -35%, SW480 rereplic -147%, KB-3-1 cytotox inactive, KB-V1 MDR tox 7.3µM*, ALOX12 inh 1% and PINK1 modulator 4%.
Screening CCN(CC)S(=O)(=O)c1ccc(C)c(NC(=O)Cc2ccccc2F)c1 returned ALOX12 inh 7%.
CC(C)c1ccccc1NC(=O)Cn1c(-c2ccccc2Cl)nc2ccccc21 was read as MCF10A rereplic -1%, SW480 rereplic 28%, KB-3-1 cytotox inactive, KB-V1 MDR tox inconclusive, ALOX12 inh -7% and PINK1 modulator 2%.
For Cc1ccc(S(=O)(=O)NCCC(=O)N2CCN(Cc3ccccc3)CC2)cc1 the results were MCF10A rereplic -4%, SW480 rereplic 10%, KB-3-1 cytotox inactive, KB-V1 MDR tox inconclusive and ALOX12 inh -13%.
CCC(=O)Nc1ccc(/C=C(\C(C)=O)C(=O)c2ccccc2)cc1 was read as MCF10A rereplic inconclusive, SW480 rereplic 5%, KB-3-1 cytotox inconclusive, KB-V1 MDR tox inactive, ALOX12 inh inconclusive and PINK1 modulator 0%.
Screening CCCc1cc(=O)[nH]c(SCC(=O)Nc2sc(C(N)=O)c(C)c2C(=O)OCCOC)n1 returned MCF10A rereplic -5%, SW480 rereplic 11%, KB-3-1 cytotox 8.2µM*, KB-V1 MDR tox inconclusive, ALOX12 inh 0% and PINK1 modulator -1%.
Cc1ccc(N=C2SC(C(=O)Nc3ccc(OC(F)(F)F)cc3)C(N)=C2C(=O)Nc2c(C)cc(C)cc2C)cc1 (stereo unspecified) was read as MCF10A rereplic 3.7µM*, SW480 rereplic 12%, KB-3-1 cytotox inconclusive, KB-V1 MDR tox inconclusive, ALOX12 inh inconclusive and PINK1 modulator -3%.
C(=C\c1ccncc1)/c1ccncc1 was read as MCF10A rereplic 12%, SW480 rereplic 3%, KB-3-1 cytotox inactive, KB-V1 MDR tox inactive, ALOX12 inh -8% and PINK1 modulator 1%.
O=C(NC(=O)c1cccc(F)c1)OC[C@@H]1CCCN2CCCC[C@H]12 was read as MCF10A rereplic 1%, SW480 rereplic -12%, KB-3-1 cytotox inconclusive, KB-V1 MDR tox inconclusive, ALOX12 inh 1% and PINK1 modulator 3%.
Screening Nc1c(C(=O)N2CCCC2)sc2nc3c(cc12)CCCCCC3 returned MCF10A rereplic 15µM*, SW480 rereplic 6%, KB-3-1 cytotox inactive, KB-V1 MDR tox inconclusive, ALOX12 inh 2% and PINK1 modulator 9%.

Compound activity: PubChem BioAssay, National Center for Advancing Translational Sciences (NCATS)
